Sm TGR block: qHTS Assay for the Inhibitors of Schistosoma Mansoni Peroxiredoxins; Schistosoma mansoni thioredoxin glutathione reductase (TGR), Q962Y6; purified TGR, DTNB reduction, TNB absorbance 405 nm; Potency, µM (highest dose often 114 µM), most hits filed as inhibitors; hit rate 3% among 360,000; AID 485364, 2010; active = well fitted inhibition curve with a large enough effect; inconclusive = small, poorly fitted or top-dose-only effect; inactive = no such curve, though single readings can be large or run the other way; note: nearly all actives have a fitted effect of over 60% in size
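Kinetic colorimetric format: TGR-catalysed, NADPH-driven DTNB reduction monitored via TNB absorbance. Enzyme dispensed at 20 nM; compound exposure 15 min at room temperature before reaction start.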
SARS PLpro yeast: qHTS of Yeast-based Assay for SARS-CoV PLP; S. cerevisiae expressing SARS-CoV PLpro, growth rescue; Potency, µM (series often up to 32.9 µM), actives largely listed as activators; hit rate 0.19% among 330,000; AID 485353, 2010; calls by dose curve; note: nearly all actives have a fitted effect of over 55% in size
Each line names hits and unclear results; the compound was inactive in the other large screens. This is a sample that favours compounds with a hit; in the whole collection about 3% have one here.

Cc1ccc(C(C)C)c(OCCN)c1	none
NNc1ccc2nncn2n1	Sm TGR block 35.5µM
COc1ccc(Cn2c3nc4ccccc4nc3c3c(=O)n(Cc4ccco4)c(C)nc32)cc1	Sm TGR block inconclusive
CCCCOC(=O)c1ccc(Nc2nc3ccc(C)cc3n3cnnc23)cc1	none (no result: SARS PLpro yeast)
Cc1ccc(CS(=O)(=O)c2ccc(C(=O)N3CCN(c4ccccn4)CC3)cc2[N+](=O)[O-])cc1	Sm TGR block 32µM
COc1ccc2c(c1OC)C(=O)OC2Nc1nc(-c2ccc(-c3ccccc3)cc2)cs1 (stereo not drawn)	none
NC(=O)c1ccsc1NC(=O)CCS(=O)(=O)c1ccc(Cl)cc1	Sm TGR block 3.16µM
Cc1ccccc1NC(=O)c1ccc([N+](=O)[O-])o1	none
CC(C)CC(=O)/C=C/n1c(=S)oc2ccccc21	Sm TGR block 6.31µM
Cc1ccc(OCc2nc3ccccc3n2Cc2ccccc2Cl)cc1	none (no result: SARS PLpro yeast)
Cc1cccc(NC(=O)Cn2c(=O)nc(-c3ccccc3)c3ccccc32)c1C	none (no result: SARS PLpro yeast)
COc1ccc(CCN2C(=O)CC(Nc3ccc(N4CCOCC4)cc3)C2=O)cc1OC (stereo not drawn)	Sm TGR block 20µM (no result: SARS PLpro yeast)
COc1ccc(OC)c(NC(=O)N2CC3CCCN3c3ccccc32)c1 (stereo not drawn)	none (no result: SARS PLpro yeast)
CCOC(=O)N1CCN(Cc2ccccc2Cl)CC1	none (no result: SARS PLpro yeast)
Cc1ccc(CNC(=O)C2CCN(S(=O)(=O)c3ccc4c(c3)CC(C)N4C(=O)C3CCC3)CC2)o1 (stereo not drawn)	Sm TGR block 40µM
CCOC(=O)c1c(NC(=O)CSc2cn(CCNC(=O)c3c(F)cccc3F)c3ccccc23)sc2c1CCCC2	none (no result: SARS PLpro yeast)
COc1ccc(OC)c(C2/C(=C(/O)c3ccccc3)C(=O)C(=O)N2Cc2ccco2)c1 (stereo not drawn)	none
O=C(c1ccc2c3c(cccc13)CC2)C1CCCN(C(=O)c2ccc(=O)[nH]c2)C1 (stereo not drawn)	Sm TGR block 40µM
Cc1ccc(C(=O)C2=C(O)C(=O)N(CCCN3CCOCC3)C23C(=O)N(C)c2ccccc23)o1 (stereo not drawn)	none
CCN1C(=O)C2(C(C(=O)c3ccc(C)o3)=C(O)C(=O)N2CCCN(C)C)c2ccccc21 (stereo not drawn)	Sm TGR block 32µM
CC(C)Cc1ccc(S(=O)(=O)Nc2cc3c(cc2N2CCOCC2)n(C)c(=O)c(=O)n3C)cc1	none (no result: SARS PLpro yeast)
COc1ccc(Cl)cc1-n1c(C)ccc1C	Sm TGR block 50µM
CN(C)S(=O)(=O)c1ccc(/C(O)=C2/C(=O)C(=O)N(Cc3cccnc3)C2c2cccs2)cc1 (stereo not drawn)	Sm TGR block 25.1µM
CC1CCCCC1NC(=O)NC(=O)COC(=O)c1nccnc1N (stereo not drawn)	none (no result: Sm TGR block)
Cc1ccc(Cn2ccc(=O)c(OCc3ccccc3)c2C)cc1	none
Cc1ccc(-c2cn(-c3cccc(Cl)c3)c(S(=O)(=O)CC(=O)Nc3cccc(C)c3)n2)cc1	none (no result: SARS PLpro yeast)
CCOC(=O)c1c(-c2ccc(C)o2)csc1N	none
COC(=O)C1=C(C)NC(=O)/C1=C\c1cc(C)n(-c2cc(C)cc(C)c2)c1C	Sm TGR block inconclusive
Fc1ccccc1C1c2[nH]c3ccccc3c2CCN1CCCn1cccn1 (stereo not drawn)	Sm TGR block inconclusive
COc1ccc(C(C(=O)NCc2ccccc2)N(C(=O)Cn2nnc3ccccc32)c2ccc(F)cc2)cc1 (stereo not drawn)	none (no result: SARS PLpro yeast)
CCOC(=O)Cn1c(=N)n(Cc2ccc(C(C)(C)C)cc2)c2ccccc21	none (no result: SARS PLpro yeast)
Cc1ccc(NC(=O)N2CCC(n3c(C)nc4cccnc43)CC2)c(Cl)c1	none (no result: SARS PLpro yeast)
O=C1c2cccc3c([N+](=O)[O-])ccc(c23)C(=O)N1c1ccccn1	Sm TGR block 20µM
CN(Cc1ccccc1)C(=O)c1ccc2c(c1)N(Cc1ccccc1Cl)C(=O)c1ccccc1S2	none (no result: SARS PLpro yeast)
CC(C)(C)n1nnnc1C(c1cccnc1)N1CCN(c2ccccc2F)CC1 (stereo not drawn)	none
Cc1ccc2cccc(NC(=O)C(C)Oc3ccc(Cl)cc3Cl)c2n1 (stereo not drawn)	none (no result: SARS PLpro yeast)
CCOc1ccc(CCNC(=O)CSc2nnnn2-c2ccccc2)cc1OCC	none (no result: SARS PLpro yeast)
COc1ccc(-c2cn3c(n2)sc2cc(C(=O)NCCC4=CCCCC4)ccc23)cc1	none (no result: SARS PLpro yeast)
CC(=O)c1cccc(OCC(=O)N2CCN(c3ccc(C(F)(F)F)cn3)CC2)c1	none
CC(=O)c1ccc(OCC(C)C)c(CC(C(N)=O)C(N)=O)c1	none
COC(=O)c1ccccc1NC1=C/C(=N\S(=O)(=O)c2ccc(C(=O)O)cc2)c2ccccc2C1=O	Sm TGR block 14µM
CCOC(=O)c1c(C)[nH]c(C)c1S(=O)(=O)N1CCCC(C(=O)Nc2ccc(OC)c(OC)c2)C1 (stereo not drawn)	none (no result: SARS PLpro yeast)
Cc1ccc(/C=C/C(=O)OCC(=O)Nc2cccnc2Cl)o1	none (no result: Sm TGR block)
Cc1c(Cl)sn(-c2ccc(Cl)cc2)c1=O	Sm TGR block 3.5µM
CCOC(=O)c1c(NC(=O)c2cc3ccccc3c(=O)o2)sc2c1CCC(C(C)(C)C)C2 (stereo not drawn)	none (no result: SARS PLpro yeast)
O=S(=O)(NCC(c1ccco1)N1CCN(c2ccc(F)cc2)CC1)c1ccccc1 (stereo not drawn)	none (no result: SARS PLpro yeast)
COC(=O)c1ccccc1NC(=O)c1ccc(COc2cccc3ccccc23)o1	Sm TGR block 56.2µM
COc1ccccc1C(=O)NC(=S)Nc1cccnc1Cl	none
Cc1nc(-n2nc(C)c(Cc3ccccc3Cl)c2C)sc1C(=O)N1CCC(C)CC1	none (no result: SARS PLpro yeast)
CC1CCN(S(=O)(=O)c2cn(CC(=O)Nc3ccc(F)cc3)c(=O)c3ccccc23)CC1	none (no result: SARS PLpro yeast)
CCOc1cc(/C=C2\N=C(C)OC2=O)cc(Br)c1OCC(=O)OC	Sm TGR block 25µM
Cc1ccc(-c2nnn(CC(=O)N(Cc3ccccc3F)C(C(=O)NC3CCCC3)c3ccncc3)n2)o1 (stereo not drawn)	Sm TGR block 40µM
Cc1ccc(C(=O)N/C(=C\c2ccc(-c3ccccc3[N+](=O)[O-])o2)C(=O)NCCCN(C)C)cc1	Sm TGR block 8.9µM
CCOC(=O)c1c(C)oc2c1c(C=NCCO)c(O)c1ccccc12	Sm TGR block 39.8µM
Cc1oc(-c2ccc(Cl)cc2)nc1CS(=O)CC(=O)NCc1ccco1 (stereo not drawn)	Sm TGR block inconclusive
CCN(C(=O)CSc1nc2ccccc2n1Cc1ccccc1C#N)c1ccccc1	none (no result: SARS PLpro yeast)
O=C(Nc1ccc2c(c1)nc1n2CCN(Cc2ccccc2)C1)NC1CCCCC1	Sm TGR block inconclusive
Cc1ccc2occ(CC(=O)N(Cc3ccc(Cl)cc3)Cc3ccco3)c2c1	none (no result: SARS PLpro yeast)
CC1CCN(S(=O)(=O)c2ccc3c(ccn3CC(=O)NCc3ccc(N(C)C)cc3)c2)CC1	none (no result: SARS PLpro yeast)
Cc1ccccc1CS(=O)(=O)Cc1ccc(C(=O)NCc2ccco2)o1	Sm TGR block 56.2µM
CN(C)C(=O)c1nc2ccccc2s1	none
Cc1ccnc(SC2CC(=O)N(c3ccc(Cl)cc3)C2=O)n1 (stereo not drawn)	Sm TGR block 50.1µM
O=C(O)CC1S/C(=N/N=C/c2ccccn2)NC1=O (stereo not drawn)	none
CCOC(=O)c1c(C)oc2c1c(C(c1ccccc1)N1CCOCC1)c(O)c1ccccc12 (stereo not drawn)	Sm TGR block 10µM
NC(=O)c1ccccc1NC(=O)/C=C/c1c(Cl)cccc1Cl	none
Oc1ccc(C(c2nnnn2C2CCCCC2)N2CCOCC2)cc1 (stereo not drawn)	Sm TGR block 2.82µM
Cc1ccc(S(=O)(=O)N2CCN(C(=O)c3ccc(N4CCCCC4)c([N+](=O)[O-])c3)CC2)cc1	none
COc1ccc(/C=C/c2nc(C#N)c(N3CCC(C)CC3)o2)cc1OC	none (no result: SARS PLpro yeast)
CC(=O)Nc1cccc(NC(=S)Nc2ccc(F)c(Cl)c2)c1	Sm TGR block 28.2µM
CCC(C)(C)n1nnnc1C(c1ccc(O)cc1)N1CCc2ccccc2C1 (stereo not drawn)	Sm TGR block inconclusive
CCc1ccc(CNC(=O)CN2C(=O)c3cccnc3Oc3ccc(Cl)cc32)cc1	none (no result: SARS PLpro yeast)
Cc1cccc(OCC(=O)OCc2cc(=O)n3nc(-c4cccs4)sc3n2)c1	none (no result: SARS PLpro yeast)
COc1ccccc1CNC(=O)c1cc2sccc2n1Cc1ccc(F)cc1	none (no result: SARS PLpro yeast)
CC(=O)c1c(C)n(-c2ccc(Cl)cc2)c2ccc(OC(=O)COc3ccccc3)cc12	none (no result: SARS PLpro yeast)
Cc1ccc(/C=C/C(=O)Nc2ccccc2C(N)=O)o1	Sm TGR block 22µM (no result: SARS PLpro yeast)

Screens deposited in PubChem BioAssay by National Center for Advancing Translational Sciences (NCATS).
